In PMC9911399, “Two distinct binding modes provide the RNA-binding protein RbFox with extraordinary sequence specificity” one finds binding signal data, which are given here for 35 molecules.

The labels stand for the following.
B1: CCAGGGC (DNA:RNA)
RNA: GGGAGACCGGAAUUCAGAUUGUCCCCAGGGCUUAAAUCCCGUCGUAGCCACCA
DNA 1: CAATCTGAATTCCGGTCTCCC
DNA 2: TGGTGGCTACGACGGGATT
B2: AGUUAUG (DNA:RNA)
RNA: GGGAGACCGGAAUUCAGAUUGUCCAGUUAUGUUAAAUCCCGUCGUAGCCACCA
DNA 1: CAATCTGAATTCCGGTCTCCC
DNA 2: TGGTGGCTACGACGGGATT
B3: ACCUUAA (DNA:RNA)
RNA: B2 RNA with G26C, U27C, A29U, U30A, G31A
DNA 1: CAATCTGAATTCCGGTCTCCC
DNA 2: TGGTGGCTACGACGGGATT
B4: CCCGCAU (DNA:RNA)
RNA: B1 RNA with A27C, G29C, G30A, C31U
DNA 1: CAATCTGAATTCCGGTCTCCC
DNA 2: TGGTGGCTACGACGGGATT
B5: CUUCACC (DNA:RNA)
RNA: B2 RNA with A25C, G26U, U28C, U30C, G31C
DNA 1: CAATCTGAATTCCGGTCTCCC
DNA 2: TGGTGGCTACGACGGGATT
B6: CGAGUAU (DNA:RNA)
RNA: B1 RNA with C26G, G29U, G30A, C31U
DNA 1: CAATCTGAATTCCGGTCTCCC
DNA 2: TGGTGGCTACGACGGGATT
B7: UGGUUGG (DNA:RNA)
RNA: B2 RNA with A25U, U27G, A29U, U30G
DNA 1: CAATCTGAATTCCGGTCTCCC
DNA 2: TGGTGGCTACGACGGGATT
B8: UGUUUGG (DNA:RNA)
RNA: B2 RNA with A25U, A29U, U30G
DNA 1: CAATCTGAATTCCGGTCTCCC
DNA 2: TGGTGGCTACGACGGGATT
B9: CCCCUGG (DNA:RNA)
RNA: B1 RNA with A27C, G28C, G29U, C31G
DNA 1: CAATCTGAATTCCGGTCTCCC
DNA 2: TGGTGGCTACGACGGGATT
B10: UGGUUGU (DNA:RNA)
RNA: B2 RNA with A25U, U27G, A29U, U30G, G31U
DNA 1: CAATCTGAATTCCGGTCTCCC
DNA 2: TGGTGGCTACGACGGGATT
B11: UGGUUUG (DNA:RNA)
RNA: B2 RNA with A25U, U27G, A29U
DNA 1: CAATCTGAATTCCGGTCTCCC
DNA 2: TGGTGGCTACGACGGGATT
B12: UGGUGGU (DNA:RNA)
RNA: B2 RNA with A25U, U27G, A29G, U30G, G31U
DNA 1: CAATCTGAATTCCGGTCTCCC
DNA 2: TGGTGGCTACGACGGGATT
B13: GUCCUGG (DNA:RNA)
RNA: B2 RNA with A25G, G26U, U27C, U28C, A29U, U30G
DNA 1: CAATCTGAATTCCGGTCTCCC
DNA 2: TGGTGGCTACGACGGGATT
B14: UGGUUUC (DNA:RNA)
RNA: B2 RNA with A25U, U27G, A29U, G31C
DNA 1: CAATCTGAATTCCGGTCTCCC
DNA 2: TGGTGGCTACGACGGGATT
B15: UGGUUCC (DNA:RNA)
RNA: B2 RNA with A25U, U27G, A29U, U30C, G31C
DNA 1: CAATCTGAATTCCGGTCTCCC
DNA 2: TGGTGGCTACGACGGGATT
B16: UGGUUUU (DNA:RNA)
RNA: B2 RNA with A25U, U27G, A29U, G31U
DNA 1: CAATCTGAATTCCGGTCTCCC
DNA 2: TGGTGGCTACGACGGGATT
B17: CUGGUUG (DNA:RNA)
RNA: B2 RNA with A25C, G26U, U27G, U28G, A29U
DNA 1: CAATCTGAATTCCGGTCTCCC
DNA 2: TGGTGGCTACGACGGGATT
B18: UGGUUCG (DNA:RNA)
RNA: B2 RNA with A25U, U27G, A29U, U30C
DNA 1: CAATCTGAATTCCGGTCTCCC
DNA 2: TGGTGGCTACGACGGGATT
B19: CUACGGU (DNA:RNA)
RNA: B1 RNA with C26U, G28C, C31U
DNA 1: CAATCTGAATTCCGGTCTCCC
DNA 2: TGGTGGCTACGACGGGATT
B20: CUCUAUU (DNA:RNA)
RNA: B2 RNA with A25C, G26U, U27C, G31U
DNA 1: CAATCTGAATTCCGGTCTCCC
DNA 2: TGGTGGCTACGACGGGATT
B21: UGCCUAC (DNA:RNA)
RNA: B2 RNA with A25U, U27C, U28C, A29U, U30A, G31C
DNA 1: CAATCTGAATTCCGGTCTCCC
DNA 2: TGGTGGCTACGACGGGATT
B22: GGCUUCC (DNA:RNA)
RNA: B2 RNA with A25G, U27C, A29U, U30C, G31C
DNA 1: CAATCTGAATTCCGGTCTCCC
DNA 2: TGGTGGCTACGACGGGATT
B23: AAAUCUA (DNA:RNA)
RNA: B2 RNA with G26A, U27A, A29C, G31A
DNA 1: CAATCTGAATTCCGGTCTCCC
DNA 2: TGGTGGCTACGACGGGATT
B24: ACCACCC (DNA:RNA)
RNA: B1 RNA with C25A, A27C, G28A, G29C, G30C
DNA 1: CAATCTGAATTCCGGTCTCCC
DNA 2: TGGTGGCTACGACGGGATT
B25: UCUGUUU (DNA:RNA)
RNA: B2 RNA with A25U, G26C, U28G, A29U, G31U
DNA 1: CAATCTGAATTCCGGTCTCCC
DNA 2: TGGTGGCTACGACGGGATT
B26: CGUCGUG (DNA:RNA)
RNA: B2 RNA with A25C, U28C, A29G
DNA 1: CAATCTGAATTCCGGTCTCCC
DNA 2: TGGTGGCTACGACGGGATT
B27: CUGCACC (DNA:RNA)
RNA: B1 RNA with C26U, A27G, G28C, G29A, G30C
DNA 1: CAATCTGAATTCCGGTCTCCC
DNA 2: TGGTGGCTACGACGGGATT
B28: UGCACCG (DNA:RNA)
RNA: B2 RNA with A25U, U27C, U28A, A29C, U30C
DNA 1: CAATCTGAATTCCGGTCTCCC
DNA 2: TGGTGGCTACGACGGGATT
B29: UGCACGU (DNA:RNA)
RNA: B2 RNA with A25U, U27C, U28A, A29C, U30G, G31U
DNA 1: CAATCTGAATTCCGGTCTCCC
DNA 2: TGGTGGCTACGACGGGATT
B30: CUGCACG (DNA:RNA)
RNA: B2 RNA with A25C, G26U, U27G, U28C, U30C
DNA 1: CAATCTGAATTCCGGTCTCCC
DNA 2: TGGTGGCTACGACGGGATT
B31: UGCACCA (DNA:RNA)
RNA: B2 RNA with A25U, U27C, U28A, A29C, U30C, G31A
DNA 1: CAATCTGAATTCCGGTCTCCC
DNA 2: TGGTGGCTACGACGGGATT
B32: CCUGCAC (DNA:RNA)
RNA: B1 RNA with A27U, G29C, G30A
DNA 1: CAATCTGAATTCCGGTCTCCC
DNA 2: TGGTGGCTACGACGGGATT
B33: UGCACGA (DNA:RNA)
RNA: B2 RNA with A25U, U27C, U28A, A29C, U30G, G31A
DNA 1: CAATCTGAATTCCGGTCTCCC
DNA 2: TGGTGGCTACGACGGGATT
B34: UGCCACG (DNA:RNA)
RNA: B2 RNA with A25U, U27C, U28C, U30C
DNA 1: CAATCTGAATTCCGGTCTCCC
DNA 2: TGGTGGCTACGACGGGATT
B35: UGCACGG (DNA:RNA)
RNA: B2 RNA with A25U, U27C, U28A, A29C, U30G
DNA 1: CAATCTGAATTCCGGTCTCCC
DNA 2: TGGTGGCTACGACGGGATT

Numbering of substitutions follows the chain as printed; changes in the protein carry UniProt numbers. In all, about 16,000 sequences were measured (“ka relative to ugcaugu”: median about 0.096, highest 2% from about 0.35 on). For the sample, the highest values were picked, then their nearest neighbours and some sequences at random.

The target of the assay is T1, RBFOX1 RRM RbFoxmut (Fox-RRM*) (Homo sapiens, UniProt Q9NWB1 109-208, R118D;E147R;N151S;E152T).
T1 sequence: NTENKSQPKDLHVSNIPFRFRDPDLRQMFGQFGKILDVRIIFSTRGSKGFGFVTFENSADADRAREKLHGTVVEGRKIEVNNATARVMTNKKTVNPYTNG
Put plainly: EMSA; HiTS-Eq, 1 nM pool, 10 min; buffer printed only for the single-RNA assays: 10 mM Tris pH 7.5, 150 mM NaCl, 3.4 mM EDTA, 0.001% NP-40, 30 C. The settings on record: tags: His6 N-terminal (pET28a); label: 5' 32P. The procedure, abridged:
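Purified wild-type or mutant RbFox RRM at increasing concentrations was equilibrated with 1 nM of 5′-radiolabelled RNA carrying 7 randomized nucleotides for 10 min in 50 µL. Unbound RNA was separated by 8% native PAGE and sequenced. Relative association constants came from read-count changes of each RNA species compared with the control reaction, normalised to the cognate motif.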
For the molecule B1, the binding signal was 0.102 KA relative to UGCAUGU.

Consider B2, for which the binding signal is 0.28 KA relative to UGCAUGU.

With B3, the binding signal is 0.129 KA relative to UGCAUGU.

With B4, the binding signal was 0.0703 KA relative to UGCAUGU.

For B5, the binding signal is 0.0684 KA relative to UGCAUGU.

As to B6, the binding signal was 0.143 KA relative to UGCAUGU.

For the molecule B7, the binding signal is 0.309 KA relative to UGCAUGU.

Consider B8, for which the binding signal was 0.302 KA relative to UGCAUGU.

As to B9, the binding signal is 0.0629 KA relative to UGCAUGU.

Take B10: the binding signal is 0.396 KA relative to UGCAUGU.

Turning to B11, the binding signal is 0.874 KA relative to UGCAUGU.

In the case of B12, the binding signal was 0.161 KA relative to UGCAUGU.

Consider B13, for which the binding signal was 0.075 KA relative to UGCAUGU.

Take B14: the binding signal is 0.183 KA relative to UGCAUGU.

Consider B15, for which the binding signal was 0.157 KA relative to UGCAUGU.

In the case of B16, the binding signal was 0.0956 KA relative to UGCAUGU.

Consider B17, for which the binding signal is 0.458 KA relative to UGCAUGU.

Turning to B18, the binding signal was 0.492 KA relative to UGCAUGU.

B19: the binding signal was 0.0878 KA relative to UGCAUGU.

On to B20, for which the binding signal is 0.107 KA relative to UGCAUGU.

Take B21: the binding signal was 0.105 KA relative to UGCAUGU.

For B22, the binding signal is 0.142 KA relative to UGCAUGU.

Consider B23, for which the binding signal was 0.088 KA relative to UGCAUGU.

On to B24, for which the binding signal is 0.0531 KA relative to UGCAUGU.

As for B25, the binding signal was 0.0825 KA relative to UGCAUGU.

With B26, the binding signal is 0.156 KA relative to UGCAUGU.

For B27, the binding signal is 0.141 KA relative to UGCAUGU.

As for B28, the binding signal is 0.223 KA relative to UGCAUGU.

As to B29, the binding signal is 0.362 KA relative to UGCAUGU.

Take B30: the binding signal was 0.626 KA relative to UGCAUGU.

B31: the binding signal was 0.158 KA relative to UGCAUGU.

As for B32, the binding signal was 0.09 KA relative to UGCAUGU.

Take B33: the binding signal was 0.368 KA relative to UGCAUGU.

Take B34: the binding signal is 0.158 KA relative to UGCAUGU.

Consider B35, for which the binding signal was 0.308 KA relative to UGCAUGU.
